Measurements taken from PubChem BioAssay (EPA / NIEHS).
Values joined by “and” are separate entries in the source; they are usually repeats but may differ in a detail not shown here. Equal entries are not always repeated. Records with an inconclusive call do not appear. More than one record can exist for a structure, and the calls need not agree. Active and inactive are the calls of the source. How the source made its calls, unless noted: active means hit-call score of the fitted dose curve at least 0.9, where 1 is the maximum; inactive means score below 0.9.

Experiments:
[1] = ATG_GAL4_TRANS: Attagene TRANS-FACTORIAL HepG2 Assay for GAL4 (Internal Marker) (AID 2282976; active means hit-call score of the fitted dose curve at least 0.9, where 1 is the maximum); conditions: HepG2 Attagene TRANS GAL4 internal marker reporter
How it was run: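 Liver HepG2 line bearing multiplexed GAL4-UAS reporter constructs; 24 h chemical treatment. Transcripts were quantified as fluorescent fragments on capillary electrophoresis after RT-PCR and HpaI cut, with activity fitted upward from DMSO.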

[2] = target: Estrogen-related receptor gamma (Homo sapiens) (UniProt P62508); test: ATG_ERRg_TRANS: Attagene TRANS-FACTORIAL HepG2 Assay for human Estrogen-Related Receptor gamma (ERRg) (AID 2282977; active means hit-call score of the fitted dose curve at least 0.9, where 1 is the maximum;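 further: hits increase reporter signal over DMSO so potencies reflect activators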); conditions: HepG2 Attagene TRANS reporter, ERRg transactivation
Sequence of Estrogen-related receptor gamma (Homo sapiens) (P62508 whole entry, looked up, the tested form may be a part): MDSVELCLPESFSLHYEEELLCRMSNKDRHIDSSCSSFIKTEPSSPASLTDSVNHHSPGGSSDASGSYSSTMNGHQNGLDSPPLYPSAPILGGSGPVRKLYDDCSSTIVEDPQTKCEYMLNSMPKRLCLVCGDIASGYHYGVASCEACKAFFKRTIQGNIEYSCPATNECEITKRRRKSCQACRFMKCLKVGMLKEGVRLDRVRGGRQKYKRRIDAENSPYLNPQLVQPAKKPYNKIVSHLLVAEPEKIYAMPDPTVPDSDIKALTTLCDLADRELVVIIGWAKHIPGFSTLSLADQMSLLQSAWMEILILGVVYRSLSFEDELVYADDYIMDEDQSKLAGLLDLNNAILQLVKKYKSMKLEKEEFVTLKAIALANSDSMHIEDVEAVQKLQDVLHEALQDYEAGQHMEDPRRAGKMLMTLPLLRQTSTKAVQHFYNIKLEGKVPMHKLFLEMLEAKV
How it was run: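 Exogenous NR-Gal4 chimera activity measured as reporter transcript induction after 24 h in transiently transfected HepG2 cells. RNA reverse-transcribed, PCR-amplified, 6-FAM-labelled and resolved by capillary electrophoresis; increase over DMSO baseline.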

[3] = target: Glucocorticoid receptor (Homo sapiens) (UniProt P04150); test: ATG_GR_TRANS: Attagene TRANS-FACTORIAL HepG2 Assay for human Glucocorticoid Receptor (GR) (AID 2282978; active means hit-call score of the fitted dose curve at least 0.9, where 1 is the maximum;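 further: activators score as hits since higher reporter transcript over DMSO is fitted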); conditions: HepG2 Attagene TRANS GR reporter, mRNA transcription
How it was run: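 Fluorescent capillary-electrophoresis quantitation of reporter mRNA is the readout, taken 24 h after dosing human HepG2 cells carrying transiently transfected GAL4-UAS reporter units activated by chimeric NR-GAL4 fusions; activity scored as induction over DMSO.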

[4] = target: Oxysterols receptor LXR-alpha (Homo sapiens) (UniProt Q13133); test: ATG_LXRa_TRANS: Attagene TRANS-FACTORIAL HepG2 Assay for human Liver X Receptor alpha (LXRa) (AID 2282980; active means hit-call score of the fitted dose curve at least 0.9, where 1 is the maximum); conditions: HepG2 Attagene TRANS reporter, LXRa transactivation
Sequence of Oxysterols receptor LXR-alpha (Homo sapiens) (Q13133 whole entry, looked up, the tested form may be a part): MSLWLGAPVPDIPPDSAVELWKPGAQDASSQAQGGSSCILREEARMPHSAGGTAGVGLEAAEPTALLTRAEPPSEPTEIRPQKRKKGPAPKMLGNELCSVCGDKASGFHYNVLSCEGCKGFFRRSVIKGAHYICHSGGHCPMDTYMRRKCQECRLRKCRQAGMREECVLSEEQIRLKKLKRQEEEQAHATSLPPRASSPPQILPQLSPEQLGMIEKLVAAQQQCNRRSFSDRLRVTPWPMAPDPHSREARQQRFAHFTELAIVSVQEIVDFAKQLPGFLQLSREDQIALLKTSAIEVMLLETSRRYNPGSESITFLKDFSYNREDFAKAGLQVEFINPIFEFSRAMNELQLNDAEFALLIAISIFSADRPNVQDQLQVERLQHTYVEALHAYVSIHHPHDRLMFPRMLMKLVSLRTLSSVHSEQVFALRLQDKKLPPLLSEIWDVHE
How it was run: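 In this multiplexed TRANS system, compounds act on HepG2 cells carrying GAL4-UAS reporter units and a receptor-GAL4 fusion for 24 h. Induced reporter RNA is amplified, fluorescently labelled and sized by capillary electrophoresis, with DMSO as baseline.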

[5] = target: Oxysterols receptor LXR-beta (Homo sapiens) (UniProt P55055); test: ATG_LXRb_TRANS: Attagene TRANS-FACTORIAL HepG2 Assay for human Liver X Receptor beta (LXRb) (AID 2282981; active means hit-call score of the fitted dose curve at least 0.9, where 1 is the maximum); conditions: HepG2 Attagene TRANS GAL4-LXRb reporter, mRNA
Sequence of Oxysterols receptor LXR-beta (Homo sapiens) (P55055 whole entry, looked up, the tested form may be a part): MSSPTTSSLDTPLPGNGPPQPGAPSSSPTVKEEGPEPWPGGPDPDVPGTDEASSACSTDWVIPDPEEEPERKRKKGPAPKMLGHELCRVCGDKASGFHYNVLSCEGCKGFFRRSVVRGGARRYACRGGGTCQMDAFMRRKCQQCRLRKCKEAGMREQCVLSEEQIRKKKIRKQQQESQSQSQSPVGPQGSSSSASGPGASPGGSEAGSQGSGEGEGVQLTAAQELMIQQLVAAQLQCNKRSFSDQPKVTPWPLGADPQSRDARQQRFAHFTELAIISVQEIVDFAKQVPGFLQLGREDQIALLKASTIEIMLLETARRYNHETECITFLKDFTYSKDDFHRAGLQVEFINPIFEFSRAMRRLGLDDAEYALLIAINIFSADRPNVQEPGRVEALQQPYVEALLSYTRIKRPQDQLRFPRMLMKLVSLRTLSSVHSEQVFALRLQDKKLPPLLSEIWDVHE
How it was run: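 After 24 h chemical treatment of transfected HepG2 cells carrying exogenous NR-Gal4 chimeras, reporter mRNA was quantified by fluorescent RT-PCR and capillary electrophoresis; activity taken as increase over DMSO controls.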

[6] = target: Hepatocyte nuclear factor 4-alpha (Homo sapiens) (UniProt P41235); test: ATG_HNF4a_TRANS: Attagene TRANS-FACTORIAL HepG2 Assay for human Hepatocyte Nuclear Factor 4 alpha (HNF4a) (AID 2282982; active means hit-call score of the fitted dose curve at least 0.9, where 1 is the maximum); conditions: HepG2 HNF4a transactivation reporter, mRNA readout
Sequence of Hepatocyte nuclear factor 4-alpha (Homo sapiens) (P41235 whole entry, looked up, the tested form may be a part): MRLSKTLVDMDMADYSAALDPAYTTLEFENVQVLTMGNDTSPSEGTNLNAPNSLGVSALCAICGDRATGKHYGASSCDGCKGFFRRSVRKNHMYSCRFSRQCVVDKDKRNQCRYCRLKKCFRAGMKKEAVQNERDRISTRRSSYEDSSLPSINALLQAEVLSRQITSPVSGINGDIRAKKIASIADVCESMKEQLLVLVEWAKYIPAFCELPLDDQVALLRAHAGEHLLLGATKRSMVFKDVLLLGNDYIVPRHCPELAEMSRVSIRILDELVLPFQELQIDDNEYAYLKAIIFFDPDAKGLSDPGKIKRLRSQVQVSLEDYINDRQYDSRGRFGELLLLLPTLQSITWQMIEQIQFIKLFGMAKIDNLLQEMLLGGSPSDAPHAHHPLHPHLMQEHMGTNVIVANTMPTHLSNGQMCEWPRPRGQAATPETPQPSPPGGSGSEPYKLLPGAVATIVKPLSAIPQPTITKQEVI
How it was run: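 Activity of an exogenous HNF4a–Gal4 fusion scored as induced GAL4-UAS reporter transcripts after 24 h chemical exposure of transfected human HepG2 cells. Read-out via RT-PCR with 6-FAM labelling and capillary electrophoresis; rise over DMSO baseline.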

[7] = ATG_M_06_TRANS: Attagene TRANS-FACTORIAL HepG2 Assay for M06 Transcription Factor (Internal Marker) (AID 2282983; active means hit-call score of the fitted dose curve at least 0.9, where 1 is the maximum); conditions: HepG2 Attagene TRANS M06 internal marker reporter
How it was run: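 Multi-reporter-transfected HepG2, 24 h treatment; reporter transcripts quantified via RT-PCR, primer-extension labelling and CE. DMSO-normalized gain-of-signal fit.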

[8] = ATG_M_32_TRANS: Attagene TRANS-FACTORIAL HepG2 Assay for M32 Transcription Factor (Internal Marker) (AID 2282984; active means hit-call score of the fitted dose curve at least 0.9, where 1 is the maximum); conditions: HepG2 Attagene TRANS M32 internal marker reporter
How it was run: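 Internal background reporter in transfected HepG2: after 24 h chemical exposure, RNA reverse-transcribed, reporter cDNA amplified, fluorescently labelled and HpaI-cut, then sized by capillary electrophoresis. Gain of signal fitted against DMSO control.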

[9] = target: Nuclear receptor subfamily 4 group A member 2 (Homo sapiens) (UniProt P43354); test: ATG_NURR1_TRANS: Attagene TRANS-FACTORIAL HepG2 Assay for human Nuclear Receptor Related Protein 1 (NURR1) (AID 2282985; active means hit-call score of the fitted dose curve at least 0.9, where 1 is the maximum); conditions: HepG2 Attagene TRANS reporter, mRNA readout
Sequence of Nuclear receptor subfamily 4 group A member 2 (Homo sapiens) (P43354 whole entry, looked up, the tested form may be a part): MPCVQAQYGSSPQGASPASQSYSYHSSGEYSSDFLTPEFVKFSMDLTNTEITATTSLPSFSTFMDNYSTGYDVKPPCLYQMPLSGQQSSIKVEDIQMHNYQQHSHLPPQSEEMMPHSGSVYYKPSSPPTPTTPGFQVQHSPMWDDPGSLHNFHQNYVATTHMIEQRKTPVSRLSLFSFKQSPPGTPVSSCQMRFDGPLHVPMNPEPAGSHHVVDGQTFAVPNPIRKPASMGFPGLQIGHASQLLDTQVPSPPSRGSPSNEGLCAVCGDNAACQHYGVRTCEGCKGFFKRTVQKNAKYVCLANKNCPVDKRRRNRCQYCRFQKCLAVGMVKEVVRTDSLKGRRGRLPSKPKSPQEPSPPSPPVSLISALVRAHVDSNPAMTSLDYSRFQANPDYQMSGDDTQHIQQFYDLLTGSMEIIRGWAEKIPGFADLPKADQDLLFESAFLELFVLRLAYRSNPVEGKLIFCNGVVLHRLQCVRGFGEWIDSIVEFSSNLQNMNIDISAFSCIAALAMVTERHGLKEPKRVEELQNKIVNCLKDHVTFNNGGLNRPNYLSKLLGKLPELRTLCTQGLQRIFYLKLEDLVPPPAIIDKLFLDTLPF
How it was run: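 Reporter transcript induction, measured by RT-PCR with fluorescent labelling, HpaI digestion and capillary electrophoresis, after 24 hr dosing of human HepG2 cells transiently expressing an exogenous NR-Gal4 fusion with GAL4-UAS-driven reporters; DMSO as baseline.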

[10] = target: Transcriptional activator Myb (Homo sapiens) (UniProt P10242); test: ATG_Myb_CIS: Attagene CIS-FACTORIAL HepG2 Assay for human Myeloblastosis (Myb) Proto-Oncogene Transcription Factor (AID 2282986); conditions: HepG2 Attagene CIS-FACTORIAL Myb reporter transcription; actives raise or lower the signal
Sequence of Transcriptional activator Myb (Homo sapiens) (P10242 whole entry, looked up): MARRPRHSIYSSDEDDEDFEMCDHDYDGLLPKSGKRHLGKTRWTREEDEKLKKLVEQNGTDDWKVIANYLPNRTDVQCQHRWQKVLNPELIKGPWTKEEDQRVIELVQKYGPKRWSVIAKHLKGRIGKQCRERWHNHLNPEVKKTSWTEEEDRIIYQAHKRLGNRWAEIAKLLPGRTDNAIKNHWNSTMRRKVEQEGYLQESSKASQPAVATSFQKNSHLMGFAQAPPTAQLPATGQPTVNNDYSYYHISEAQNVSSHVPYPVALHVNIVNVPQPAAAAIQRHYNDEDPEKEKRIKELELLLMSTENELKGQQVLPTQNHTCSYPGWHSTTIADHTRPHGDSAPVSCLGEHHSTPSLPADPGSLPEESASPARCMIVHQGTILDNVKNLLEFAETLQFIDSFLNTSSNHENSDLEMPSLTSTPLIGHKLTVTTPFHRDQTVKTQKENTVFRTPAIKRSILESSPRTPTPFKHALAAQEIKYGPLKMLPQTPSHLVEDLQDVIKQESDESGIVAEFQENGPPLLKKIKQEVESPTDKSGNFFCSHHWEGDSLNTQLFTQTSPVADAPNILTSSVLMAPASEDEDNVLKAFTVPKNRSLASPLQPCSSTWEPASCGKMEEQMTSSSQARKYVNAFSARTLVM
How it was run: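 Reporter transcript levels, quantified by fluorescent RT-PCR and capillary electrophoresis, serve as the read-out. Transfected HepG2 cells carrying cis-promoter reporter units are dosed for 24 hours, and curves are fitted bidirectionally against DMSO controls.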

[11] = target: Nuclear respiratory factor 1 (Homo sapiens) (UniProt Q16656); test: ATG_NRF1_CIS: Attagene CIS-FACTORIAL HepG2 Assay for human Nuclear Respiratory Factor 1 (NRF1) Orphan Gene (AID 2282987); conditions: HepG2 NRF1 cis-element reporter, Attagene multiplex; actives raise or lower the signal
Sequence of Nuclear respiratory factor 1 (Homo sapiens) (Q16656 whole entry, looked up): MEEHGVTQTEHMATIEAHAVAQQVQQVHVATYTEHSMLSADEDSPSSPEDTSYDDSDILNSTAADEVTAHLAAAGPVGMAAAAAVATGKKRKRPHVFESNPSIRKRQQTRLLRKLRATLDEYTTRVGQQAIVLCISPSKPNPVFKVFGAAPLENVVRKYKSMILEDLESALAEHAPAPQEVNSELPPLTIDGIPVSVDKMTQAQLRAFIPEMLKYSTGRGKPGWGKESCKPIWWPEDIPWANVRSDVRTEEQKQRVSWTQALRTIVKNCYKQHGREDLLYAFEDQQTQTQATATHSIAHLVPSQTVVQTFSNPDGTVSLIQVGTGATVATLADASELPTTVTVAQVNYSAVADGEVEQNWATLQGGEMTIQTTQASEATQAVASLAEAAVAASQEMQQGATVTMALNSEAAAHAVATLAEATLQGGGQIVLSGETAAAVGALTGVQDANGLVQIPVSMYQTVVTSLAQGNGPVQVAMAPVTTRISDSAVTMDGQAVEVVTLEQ
How it was run: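 Multiplexed cis-reporter assay, HepG2 cells, 24 h treatment. Total RNA → oligo(dT) RT → PCR with reporter-specific primers → 6-FAM primer extension → HpaI cut → CE. Bidirectional fit vs DMSO.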

[12] = ATG_NFI_CIS: Attagene CIS-FACTORIAL HepG2 Assay for human Nuclear Factor I (NFI) (AID 2282989); conditions: HepG2 cis-regulatory reporter, NFI response element transcription; actives raise or lower the signal
How it was run: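 Read-out: reporter mRNA via RT-PCR plus capillary electrophoresis with fluorescence detection. Transiently transfected HepG2 (endogenous TF activity on cis promoters), 24 h compound exposure; gain or loss of signal fitted against DMSO.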

[13] = ATG_NRF2_ARE_CIS: Attagene CIS-FACTORIAL HepG2 Assay for human Nuclear Factor Erythroid 2 Related Factor 2 (NFR2) response to Antioxidant Response Elements (ARE) (AID 2282992); conditions: HepG2 Attagene ARE/NRF2 reporter, transcription factor activity; actives raise or lower the signal;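 on AC50: reporter mRNA level measured by RT-PCR and capillary electrophoresis fluorescence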
How it was run: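 Fluorescence intensity of reporter-specific cDNA fragments, separated by capillary electrophoresis, reflects mRNA induction in transfected HepG2 cells at 24 h. Activity is fitted bidirectionally, DMSO serving as baseline.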

[14] = ATG_Oct_MLP_CIS: Attagene CIS-FACTORIAL HepG2 Assay for human Octamer-Binding Transcription Factor (Oct) (AID 2282993); conditions: HepG2 Attagene cis-factorial Oct reporter, mRNA; actives raise or lower the signal
How it was run: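 Read-out: reporter mRNA via RT-PCR plus capillary electrophoresis of 6-FAM-labelled fragments. Transiently transfected HepG2, 24 h exposure, endogenous TF activity on cis elements. Gain or loss of signal fitted relative to DMSO.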

[15] = BSK_3C_TissueFactor: BioMAP Diversity Plus: 3C Assay for Tissue Factor Biomarker Activity (AID 2282997); conditions: BioMAP 3C HUVEC, tissue factor biomarker readout; actives raise or lower the signal
How it was run: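 In this endothelial system, HUVEC are treated for 24 h and Tissue Factor is assessed by ELISA, normalised to DMSO.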

[16] = BSK_3C_uPAR: BioMAP Diversity Plus: 3C Assay for Urokinase-type plasminogen activator receptor (uPAR) Biomarker Activity (AID 2282998); conditions: BioMAP 3C HUVEC, uPAR biomarker ELISA; actives raise or lower the signal
How it was run: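 HUVEC primary cells; 24 h post-dose; uPAR by ELISA; gain or loss of signal fitted bidirectionally vs DMSO baseline.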

[17] = target: Bile acid receptor (Homo sapiens) (UniProt Q96RI1); test: ATG_FXR_TRANS: Attagene TRANS-FACTORIAL HepG2 Assay for Farnesoid X Receptor (FXR) (AID 2282979; active means hit-call score of the fitted dose curve at least 0.9, where 1 is the maximum;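 further: hits raise reporter mRNA above DMSO so AC50 marks FXR activation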); conditions: HepG2 Attagene TRANS FXR-GAL4 reporter transcription
Sequence of Bile acid receptor (Homo sapiens) (Q96RI1 whole entry, looked up, the tested form may be a part): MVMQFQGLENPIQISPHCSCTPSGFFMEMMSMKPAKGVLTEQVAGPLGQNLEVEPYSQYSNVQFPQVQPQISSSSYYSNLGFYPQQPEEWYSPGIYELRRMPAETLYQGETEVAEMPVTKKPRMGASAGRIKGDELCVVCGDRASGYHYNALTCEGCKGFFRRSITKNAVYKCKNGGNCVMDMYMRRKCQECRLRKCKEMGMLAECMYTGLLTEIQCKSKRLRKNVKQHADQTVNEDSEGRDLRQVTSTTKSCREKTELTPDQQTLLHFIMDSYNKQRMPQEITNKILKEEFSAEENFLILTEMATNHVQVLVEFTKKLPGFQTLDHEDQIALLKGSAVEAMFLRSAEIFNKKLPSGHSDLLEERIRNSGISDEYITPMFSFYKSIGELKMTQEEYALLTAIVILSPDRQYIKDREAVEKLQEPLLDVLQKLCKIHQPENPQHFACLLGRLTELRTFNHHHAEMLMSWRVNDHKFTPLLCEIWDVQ
How it was run: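 After 24 h chemical treatment of transfected HepG2 cells, GAL4-UAS reporter transcripts driven by an exogenous FXR-GAL4 fusion were measured by RT-PCR and capillary electrophoresis. Increases over DMSO were fitted.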

[18] = target: Myc proto-oncogene protein (Homo sapiens) (UniProt P01106); test: ATG_Myc_CIS: Attagene CIS-FACTORIAL HepG2 Assay for human Myelocytomatosis (Myc) Proto-Oncogene Transcription Factor (AID 2282990); conditions: HepG2, Attagene cis-reporter transcription factor activity; actives raise or lower the signal
Sequence of Myc proto-oncogene protein (Homo sapiens) (P01106 whole entry, looked up, the tested form may be a part): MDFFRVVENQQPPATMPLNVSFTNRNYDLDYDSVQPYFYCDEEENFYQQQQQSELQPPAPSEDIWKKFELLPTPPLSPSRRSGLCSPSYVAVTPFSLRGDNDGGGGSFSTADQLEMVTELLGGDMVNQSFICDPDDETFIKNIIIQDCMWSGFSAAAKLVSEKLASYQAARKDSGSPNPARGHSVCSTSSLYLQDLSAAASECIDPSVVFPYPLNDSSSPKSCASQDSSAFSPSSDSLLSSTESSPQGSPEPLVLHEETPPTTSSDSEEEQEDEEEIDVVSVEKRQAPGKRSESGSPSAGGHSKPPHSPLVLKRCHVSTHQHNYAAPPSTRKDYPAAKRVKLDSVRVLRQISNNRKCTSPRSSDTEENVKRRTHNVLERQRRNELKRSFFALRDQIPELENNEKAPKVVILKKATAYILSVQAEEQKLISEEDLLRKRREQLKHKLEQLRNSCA
How it was run: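 After 24 h chemical treatment of HepG2 cells carrying multiplexed cis-regulated reporter constructs, reporter transcripts quantified by RT-PCR and capillary electrophoresis of fluorescent fragments. Gain or loss fitted against DMSO baseline.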

[19] = ATG_NF_kB_CIS: Attagene CIS-FACTORIAL HepG2 Assay for human Nuclear Factor Kappa B (NF-kB) (AID 2282991); conditions: HepG2 Attagene cis-factorial NF-kB reporter mRNA; actives raise or lower the signal
How it was run: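 Transient MRTU transfection of human HepG2 liver cells → 24 h chemical exposure → total RNA, oligo(dT) RT → PCR, 6-FAM primer extension, HpaI digest 2 h 37 C → CE fragment analysis. Bidirectional fitting, DMSO negative control.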

[20] = target: Cellular tumor antigen p53 (Homo sapiens) (UniProt P04637); test: ATG_p53_CIS: Attagene CIS-FACTORIAL HepG2 Assay for human p53 Transcription Factor (AID 2282994); conditions: HepG2 p53 cis-element reporter, Attagene mRNA; actives raise or lower the signal
Sequence of Cellular tumor antigen p53 (Homo sapiens) (P04637 whole entry, looked up): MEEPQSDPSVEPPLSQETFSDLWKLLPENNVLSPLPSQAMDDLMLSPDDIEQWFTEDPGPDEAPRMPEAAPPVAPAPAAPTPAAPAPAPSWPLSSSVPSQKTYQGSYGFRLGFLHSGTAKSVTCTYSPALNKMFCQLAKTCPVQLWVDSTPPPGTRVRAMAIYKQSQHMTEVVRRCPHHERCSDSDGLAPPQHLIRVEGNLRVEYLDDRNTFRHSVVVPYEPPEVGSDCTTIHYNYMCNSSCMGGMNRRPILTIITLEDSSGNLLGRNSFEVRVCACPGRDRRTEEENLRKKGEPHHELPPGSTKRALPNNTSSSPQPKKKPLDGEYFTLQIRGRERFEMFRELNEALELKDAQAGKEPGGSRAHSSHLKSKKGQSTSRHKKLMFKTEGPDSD
How it was run: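 Transiently transfected HepG2 (multiple cis reporter transcription units); exposure 24 h; reporter RNA via RT-PCR, 6-FAM extension, 2 h HpaI digest at 37 C, CE detection; DMSO baseline.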

Measured: AC50

CC(C)(C)c1ccc(CSc2cnn(C(C)(C)C)c(=O)c2Cl)cc1
inactive: [1] | [2] | [3] | [4] | [5] | [6] | [7] | [8] | [9] | [10] | [12] | [15]
active: [11] 19.1 µM | [13] 91.2 nM | [14] 0.024 µM | [16] 8.48 µM

CCCCNC(=O)OCC#CI
inactive: [2] | [3] | [17] | [4] | [5] | [7] | [10] | [11] | [12] | [13] | [14]
active: [6] 64.2 µM | [12] 49 µM | [13] 27600 nM | [14] 29.9 µM | [15] 11.6 µM and 21.2 µM | [16] 13.4 µM and 12.9 µM

CO/C=C(/C(=O)OC)c1ccccc1Oc1cc(Oc2ccccc2C#N)ncn1
inactive: [1] | [2] | [3] | [4] | [5] | [6] | [7] | [8] | [9] | [10] | [11] | [12] | [18] | [13] | [14] | [15]
active: [9] 71.2 µM | [11] 65.6 µM | [14] 15.6 µM | [15] 21.1 µM and 24.6 µM | [16] 13.3 µM [middle of 4 runs]

C=CCC1=C(C)C(OC(=O)C2C(C=C(C)C)C2(C)C)CC1=O (centres undefined)
inactive: [1] | [2] | [3] | [17] | [4] | [5] | [6] | [7] | [8] | [10] | [11] | [12] | [19] | [14] | [20]
active: [17] 35.7 µM and 35 µM and 27.2 µM | [6] 179 µM | [11] 136 µM and 144 µM | [12] 61.6 µM [middle of 5 runs] | [19] 43.2 µM and 105 µM | [14] 47.5 µM [middle of 5 runs] | [20] 170 µM and 86.4 µM | [15] 34 µM [middle of 4 runs] | [16] 35.3 µM [middle of 4 runs]

CCCCOC(=O)c1ccccc1C(=O)OCCCC
active: [13] 62.4 µM [middle of 5 runs]
inactive: [1] | [2] | [3] | [4] | [5] | [6] | [7] | [8] | [9] | [10] | [11] | [12] | [19] | [14] | [15] | [16]

COc1cnc(OC)n2nc(NS(=O)(=O)c3c(OCC(F)F)cccc3C(F)(F)F)nc12
inactive: [1] | [3] | [4] | [5] | [6] | [7] | [9] | [10] | [11] | [12] | [13] | [14] | [15] | [16]
